Screens (PubChem BioAssay)
This is a sample that favours compounds with a hit; in the whole collection about 2.3% have one here.
697 NFkB inh – inhibitors of PMA/ionomycin-induced NF-kB reporter, 697 cells, primary screen, B-cell NF-kB inhibitor project, cell-based, luminescence, uHTS; 697 B-cell NF-kB luciferase reporter, 16 h; inhibition, % at 4 µM; 330,000 compounds, 0.33% hits; in the data active means inhibition above about 35%
TAG inh – inhibitors of triacylglycerol accumulation, primary screen, cell-based, uHTS, fluorescence, H9c2; H9c2 cells, Nile Red lipid (TAG) fluorescence; cells loaded with 200 µM oleic acid; inhibition, % at 12.5 µM; 230,000 compounds, 0.66% hits; AID 651582, 2012;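 active means pattern-corrected inhibition of lipid staining of at least 50% with the nuclear-stain viability signal not falling by more than 50%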
aSyn UTR inh – MLPCN primary screen, SNCA 5' untranslated region; alpha-synuclein 5'UTR reporter, inhibitor activity; inhibition, % (tested at 7.5 µM); 300,000 compounds, 0.82% hits; in the data active means inhibition above about 60%;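 further: H4 neuroglioblastoma cells stably carrying SNCA 5'UTR luciferase fusion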
Shn3 3UTR inh – reduction of Shn3 3'UTR firefly luciferase signal, primary screen, Schnurri-3 inhibitor project, cell-based, Clone20 osteoblasts, set 2; AID 588674, 2011; Clone20 osteoblast Shn3 3'UTR firefly luciferase, 24 h; 360,000 compounds, 0.52% hits; inhibition, % at 12.5 µM;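 active means mean inhibition of at least 75% with every replicate also reaching 75%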
Jurkat NFkB inh – inhibitors of induced NF-kB luciferase reporter, primary screen, TCR NF-kB activation inhibitor project, cell-based, luminescence, uHTS; Jurkat, PMA/ionomycin-induced NF-kB luciferase reporter; inhibition, % at 4 µM; 330,000 compounds, 0.53% hits; in the data active means inhibition above about 50%
Gli-Sufu block – Gli-Sufu pathway antagonists, primary screen, luciferase luminescence, Sufu-KO-LIGHT cells, uHTS; inhibition, % at 5 µM; Sufu-KO-LIGHT fibroblasts, Gli luciferase reporter luminescence; AID 588413, 2011; 340,000 compounds, 0.74% hits;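 active means inhibition above about 55%, limit read from the data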
697 NFkB conf – PMA/ionomycin-induced NF-kB reporter inhibitors, 697 retest, confirmation, B-cell NF-kB inhibitor project, cell-based, luminescence, single concentration | shares compounds with 697 NFkB inh | 697 B-cell NF-kB luciferase, 16 h | inhibition, % at 4 µM | 2,000 compounds, 35% hits | AID 449746, 2010; in the data active means inhibition mostly above about 28%, no sharp cut-off; inactive means mostly below about 22%
Large screens that a line does not name were inactive (follow-up assays come after a bar, where shown).

O=C(O)c1nn(CCOc2c(Cl)cccc2Cl)c(=O)c2ccccc12	none (no result: TAG inh) | 697 NFkB conf inactive
O=S(=O)(c1ccc2nnn(O)c2c1)N1CCOCC1	none (no result: aSyn UTR inh)
c1ccc(-c2ccc(-c3nc(-c4ccncc4)no3)cc2)cc1	none (no result: TAG inh) | 697 NFkB conf inactive
CNC(=S)N/N=C/c1cn(CCOc2cccc(OC)c2)c2ccccc12	697 NFkB inh 40 (no result: TAG inh) | 697 NFkB conf inactive
CCOC(=O)c1c(C)[nH]c(C(=O)N/N=C/c2cc([N+](=O)[O-])ccc2O)c1C	none (no result: TAG inh)
COc1cccc(-c2nc(NCc3ccccc3)c3ccccc3n2)c1O	none (no result: TAG inh)
CCOc1ccc(-c2cc(CCCC(=O)NCCC(C)C)no2)cc1	none (no result: TAG inh)
O=C(O)CCC(=O)c1ccc2c(c1)CCCC2	697 NFkB inh 35.4 (no result: Gli-Sufu block) | 697 NFkB conf inactive
CC(C)CN1CCN(Cc2nc3ccccc3s2)CC1CCO (stereo not drawn)	none (no result: TAG inh)
CCN(CC)C(=O)N1CCN(S(=O)(=O)c2c(C)cc(C)cc2C)CC1	none
Cc1cc(Cl)c(S(=O)(=O)NC(C(=O)O)C(C)C)cc1OCC(=O)NC1CCCCC1 (stereo not drawn)	697 NFkB inh 37 (no result: TAG inh) | 697 NFkB conf inactive
O=C(O)c1cn(-c2ccccc2)nc1C(=O)O	none
COC(=O)[C@@H](Cc1ccccc1)NC(=O)[C@H]1CCC(=O)N1C(=O)OCc1ccccc1	none (no result: TAG inh)
COc1cc(C(=O)NNC(=S)NC(=O)c2ccccc2C)cc(OC)c1OC	none (no result: TAG inh)
CCOc1ccc(-n2c(SCC(=O)NCc3ccco3)nc3c(c2=O)SCC3)cc1	none (no result: aSyn UTR inh)
O=C1c2ccccc2NC(c2cccs2)N1O (stereo not drawn)	none (no result: aSyn UTR inh)
Nc1nc2ccc(Cl)cc2c2nc(-c3ccco3)nn12	697 NFkB inh 35.9 (no result: TAG inh, Shn3 3UTR inh, Gli-Sufu block) | 697 NFkB conf 28.4
COc1ccc(NC(=O)c2ccc(S(=O)(=O)NCc3cccnc3)cc2)cc1	none (no result: TAG inh)
CCC(C)NC(=O)c1c(N)n(/N=C/c2ccccn2)c2nc3ccccc3nc12 (stereo not drawn)	697 NFkB inh 52 (no result: TAG inh) | 697 NFkB conf 44
O=C(CN1C(=O)c2ccccc2C1=O)N(CCO)Cc1ccccc1	none (no result: TAG inh)
O=C(CCCN1C(=O)S/C(=C/C=C/c2ccccc2)C1=O)Nc1ccc(C(=O)O)cc1	697 NFkB inh 49 | 697 NFkB conf 49
CNC(=S)N/N=C/c1cn(CCOc2ccccc2OC)c2ccccc12	697 NFkB inh 35 | 697 NFkB conf inactive
Clc1ccc(NC2=NCCCCC2)cc1	697 NFkB inh 36 | 697 NFkB conf inactive
O=[N+]([O-])c1ccc(Sc2ncccn2)c([N+](=O)[O-])c1	697 NFkB inh 40.0 | 697 NFkB conf inactive
COc1ccc(CNC(=O)C(=O)NCCC2CCCCN2S(=O)(=O)c2ccc(C)cc2)cc1 (stereo not drawn)	none
COc1ccc(-c2noc(CCCC(=O)NCC3CCCO3)n2)cc1 (stereo not drawn)	697 NFkB inh 41 (no result: TAG inh) | 697 NFkB conf inactive
COc1cccc(-c2nc(-c3ccc(C(=O)O)cc3)no2)c1	none | 697 NFkB conf inactive
CC(C)NC(=O)C1CCN(C(=O)c2ccc(-c3ccccc3)cc2)CC1	none (no result: TAG inh)
O=[N+]([O-])c1ccc2oc(-c3ccccc3)nc2c1	none
CC1CCN(c2ccc(C(=O)OCC(=O)NCCN3C(=O)CSC3=O)cc2[N+](=O)[O-])CC1	697 NFkB inh 38 | 697 NFkB conf inactive
S=C(Nc1ccc(Cl)cc1)c1nc2ccccc2s1	none
COC(=O)c1ccc(C(=S)NCC2(N(C)C)CCCCC2)cc1	none (no result: TAG inh)
CC/C(=N/Nc1ccc(Cl)cc1)c1cnnc(SC)n1	697 NFkB inh 36 (no result: TAG inh) | 697 NFkB conf inactive
CN(C)C(=O)CCc1ccc2c3c([nH]c2c1)[C@]1(C)[C@@H](C(=O)N2CCOCC2)C[C@H](CC(=O)NC(C)(C)C)C(=O)N1CC3	none (no result: aSyn UTR inh, Jurkat NFkB inh)
CCOC(=O)C1(Cc2cccc(OC)c2)CCN(C/C=C/c2ccccc2)CC1	none
Cc1nc2nc(-c3ccc(F)cc3)cn2nc1C	none (no result: TAG inh)
Clc1cccc(CSc2nnc(-c3c[nH]c4ccccc34)o2)c1	none
CN(C)c1ccc(-c2nn3c(-c4cccnc4)nnc3s2)cc1	none (no result: TAG inh, Shn3 3UTR inh)
CCOc1ccc(/C=C2/SC(=S)N(CCC(=O)Nc3ccc(C(=O)O)cc3)C2=O)cc1	697 NFkB inh 77 | 697 NFkB conf 77
